Results filed as inconclusive are left out. Activity calls are given as the source filed them. Calls come from the whole dose curve; as a rule, active = well fitted cell-killing curve with a large enough effect; inconclusive = small, poorly fitted or top-dose-only effect, or effect the other way; inactive = no such curve, though single readings can be large or run the other way. Non-standard residues stand in square brackets, D forms with d. Residues, ends and D or L forms follow the SMILES beside them. Peptide text beside a SMILES is read from it. *: point of attachment. Sta = CC(C)C[C@H](N)[C@@H](O)CC(=O)O; Isovaleryl = CC(C)CC(=O)*
Assays:
[1] = Quantitative High-Throughput drug screen in 47 multiple myeloma cell lines against the NCATS MIPE library collection: XG1_PLB cell viability assay (AID 1919866); note: nearly all actives have a fitted effect of over 35% in size
How it was run: (§1)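 Inhibition of viability over 48 h was scored by ATP content (CellTiter-Glo) in 500-cell wells. Zero and full viability were defined by media-only and DMSO-only wells.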

[2] = Quantitative High-Throughput drug screen in 47 multiple myeloma cell lines against the NCATS MIPE library collection: VP6_DJ cell viability assay (AID 1919867); note: nearly all actives have a fitted effect of over 40% in size
How it was run: as §1

[3] = Quantitative High-Throughput drug screen in 47 multiple myeloma cell lines against the NCATS MIPE library collection: KMS28BM_JCRB cell viability assay (AID 1919874); note: nearly all actives have a fitted effect of over 35% in size
How it was run: as §1

[4] = Quantitative High-Throughput drug screen in 47 multiple myeloma cell lines against the NCATS MIPE library collection: PE2_PLB cell viability assay (AID 1919869); note: nearly all actives have a fitted effect of over 35% in size
How it was run: as §1

[5] = Quantitative High-Throughput drug screen in 47 multiple myeloma cell lines against the NCATS MIPE library collection: PCM6_Riken cell viability assay (AID 1919870); note: nearly all actives have a fitted effect of over 30% in size
How it was run: as §1

[6] = Quantitative High-Throughput drug screen in 47 multiple myeloma cell lines against the NCATS MIPE library collection: RPMI8226_ATCC cell viability assay (AID 1919871); note: nearly all actives have a fitted effect of over 30% in size
How it was run: as §1

[7] = Quantitative High-Throughput drug screen in 47 multiple myeloma cell lines against the NCATS MIPE library collection: OPM2_DSMZ cell viability assay (AID 1919872); note: nearly all actives have a fitted effect of over 30% in size
How it was run: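 Inhibition of cell viability is measured here. Each line was plated at 500 cells per well, treated with MIPE 4.0 drugs, kept 48 hours at 37C, then assayed for ATP content by CellTiter-Glo luminescence.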

[8] = Quantitative High-Throughput drug screen in 47 multiple myeloma cell lines against the NCATS MIPE library collection: KMS11_JCRBsus cell viability assay (AID 1919873); note: nearly all actives have a fitted effect of over 50% in size
How it was run: as §1

[9] = Quantitative High-Throughput drug screen in 47 multiple myeloma cell lines against the NCATS MIPE library collection: UTMC2_PLB cell viability assay (AID 1919868); note: nearly all actives have a fitted effect of over 55% in size
How it was run: as §1

Measured: Potency
Potency is the fitted concentration of half-maximal effect.

CC1(C)NC(=O)N(c2ccc([N+](=O)[O-])c(C(F)(F)F)c2)C1=O
inactive: [1] | [2] | [3]

NCCCCNCCCN
active: [1] 20.9 µM | [2] 26.4 µM | [4] 16.6 µM | [5] 16.6 µM | [6] 23.5 µM | [7] 20.9 µM
inactive: [3]

O=C(NCCO[N+](=O)[O-])c1cccnc1
not listed: [6] | [8] | [9]
inactive: all other assays above

O=C1c2c(O)cc(O)cc2OC(c2ccc(O)c(O)c2)C1O (stereo not given)
inactive: [1] | [2] | [5] | [6] | [8]

CC1(C)C(=O)N(CCN2CCC(C(=O)c3ccc(F)cc3)CC2)c2ccccc21
inactive: [5] | [7]
active: [1] 14.8 µM | [2] 4.18 µM | [4] 23.5 µM | [3] 18.7 µM

CCCCC(CC)COC(=O)C(C#N)=C(c1ccccc1)c1ccccc1 (stereo not given)
not listed: [6] | [9]
inactive: all other assays above

COC(=O)C1=C(C)NC(C)=C(C(=O)OC(C)C)C1c1cccc2nonc12 (stereo not given)
active: [1] 11.8 µM | [2] 26.4 µM | [4] 20.9 µM | [5] 26.4 µM
inactive: [7]

N=C(N)c1ccc2cc(OC(=O)c3ccc(N=C(N)N)cc3)ccc2c1
inactive: [1] | [5]
active: [2] 5.26 µM | [4] 10.5 µM | [7] 10.5 µM | [3] 5.9 µM

Cc1ccc(S(=O)(=O)NC(=O)NN2CC3CCCC3C2)cc1 (stereo not given)
active: [1] 23.5 µM | [2] 23.5 µM | [5] 20.9 µM | [6] 23.5 µM | [8] 16.6 µM | [3] 18.7 µM

CCCCCCCCCCCCCCCCCCCCCCO
not listed: [8] | [9]
inactive: all other assays above

CCc1nc(N)nc(N)c1-c1ccc(Cl)cc1
inactive: [3]
active: [1] 3.72 µM | [2] 3.32 µM | [8] 16.6 µM

CC(=O)O[C@H]1C(=O)[C@@]2(C)C([C@H](OC(=O)c3ccccc3)[C@]3(O)C[C@H](OC(=O)[C@H](O)[C@@H](NC(=O)c4ccccc4)c4ccccc4)C(C)=C1C3(C)C)[C@]1(OC(C)=O)CO[C@@H]1C[C@@H]2O (stereo not given in full)
not listed: [3] | [7] | [9]
inactive: all other assays above

C[C@H](Cc1ccc(O)c(O)c1)[C@@H](C)Cc1ccc(O)c(O)c1
active: [1] 20.9 µM | [2] 16.6 µM | [4] 11.8 µM | [5] 18.7 µM | [6] 10.5 µM | [7] 18.7 µM | [3] 23.5 µM

CCC1=C(C)CN(C(=O)NCCc2ccc(S(=O)(=O)NC(=O)NC3CCC(C)CC3)cc2)C1=O (stereo not given)
not listed: [9]
inactive: all other assays above

Cc1ccc(Nc2nccc(N(C)c3ccc4c(C)n(C)nc4c3)n2)cc1S(N)(=O)=O
inactive: [3]
active: [1] 9.35 µM | [2] 16.6 µM | [4] 16.6 µM | [5] 4.69 µM | [6] 14.8 µM

Oc1ccc2ccccc2c1SSc1c(O)ccc2ccccc12
active: [1] 11.8 µM | [2] 16.6 µM | [4] 7.43 µM | [5] 13.2 µM | [6] 26.4 µM | [7] 20.9 µM | [3] 23.5 µM

O=C(NCC1CCCCN1)c1cc(OCC(F)(F)F)ccc1OCC(F)(F)F (stereo not given)
active: [1] 3.32 µM | [2] 3.72 µM | [4] 9.35 µM | [5] 4.69 µM | [8] 23.5 µM | [3] 18.7 µM

Cc1cc2cc3c(C)cc(=O)oc3c(C)c2o1
active: [1] 18.7 µM | [2] 23.5 µM | [4] 20.9 µM | [5] 20.9 µM | [6] 20.9 µM
inactive: [7] | [3]

CCOc1cc(CC(=O)N[C@@H](CC(C)C)c2ccccc2N2CCCCC2)ccc1C(=O)O
not listed: [4] | [5] | [9]
inactive: all other assays above

CCCCN(CCCC)CCC(O)c1cc2c(Cl)cc(Cl)cc2c2cc(C(F)(F)F)ccc12 (stereo not given)
active: [1] 18.7 µM | [2] 18.7 µM
inactive: [6] | [7] | [8] | [3]

COCCCOc1ccnc(CS(=O)c2nc3ccccc3[nH]2)c1C (stereo not given)
active: [2] 4.69 µM
not listed: [9]
inactive: all other assays above

Cc1cc2c(s1)Nc1ccccc1N=C2N1CCN(C)CC1
not listed: [2]
inactive: all other assays above

Clc1ccc(C(Cn2ccnc2)OCc2c(Cl)cccc2Cl)c(Cl)c1 (stereo not given)
active: [1] 20.9 µM | [2] 16.6 µM | [5] 14.8 µM

O=C(O)c1cn(-c2ccc(F)cc2)c2cc(N3CCNCC3)c(F)cc2c1=O
not listed: [2]
inactive: all other assays above

CCN(CCO)CCCC(C)Nc1ccnc2cc(Cl)ccc12 (stereo not given)
not listed: [4] | [8] | [9]
inactive: all other assays above

O=C(O)c1cc(=O)c2c(OCC(O)COc3cccc4oc(C(=O)O)cc(=O)c34)cccc2o1
active: [2] 5.26 µM
inactive: [1] | [4] | [5] | [7] | [3]

CC1=C(C)C(=O)C(C(CCCCCC(=O)O)c2ccccc2)=C(C)C1=O (stereo not given)
inactive: [1]
active: [2] 3.72 µM | [5] 2.09 µM

CN(C)[C@@H](CCOc1cccc2ccccc12)c1ccccc1
active: [1] 16.6 µM | [2] 26.4 µM | [4] 23.5 µM | [5] 18.7 µM | [6] 16.6 µM | [8] 23.5 µM | [3] 18.7 µM

Nc1cccc2c1CN(C1CCC(=O)NC1=O)C2=O (stereo not given)
active: [1] 3.03 µM | [2] 4.81 µM
inactive: [5] | [7] | [3]

C[C@@H](N)C1CCC(C(=O)Nc2ccncc2)CC1 (stereo not given in full)
active: [1] 9.35 µM | [9] 6.62 µM | [4] 16.6 µM | [5] 14.8 µM
inactive: [6] | [7] | [8] | [3]

Nc1nc(OCc2ccccc2)c2[nH]cnc2n1
inactive: [6] | [7] | [8] | [3]
active: [1] 13.2 µM | [2] 7.43 µM

Nc1ccn([C@@H]2O[C@H](CO)[C@@H](O)C2O)c(=O)n1 (stereo not given in full)
not listed: [8] | [9]
inactive: all other assays above

CCCCCCCCOc1ccccc1C(=O)Nc1ccc(C(=O)OCC[N+](C)(CC)CC)cc1
active: [1] 16.6 µM | [9] 16.6 µM | [4] 16.6 µM | [5] 16.6 µM | [8] 18.7 µM

COC(=O)[C@H](Cc1ccccc1)NC(=O)[C@@H](N)CC(=O)O (H-Asp-Phe-OMe)
inactive: [1] | [4] | [5] | [7]

CC(C)c1ccc2oc3nc(N)c(C(=O)O)cc3c(=O)c2c1
not listed: [2] | [7] | [9]
inactive: all other assays above

C=CCc1cc(OC)c(O)c(C(=O)NCCO)c1
inactive: [1] | [4] | [7] | [8] | [3]

O=C(O)c1cccc(-c2noc(-c3ccccc3F)n2)c1
not listed: [2] | [8] | [9]
inactive: all other assays above

CCOC(=O)c1c(C)n(C)c2ccc(O)cc12
active: [1] 6.62 µM
inactive: [4] | [6] | [7] | [8]

Cc1c(C(=O)NN2CCCCC2)nn(-c2ccc(Cl)cc2Cl)c1-c1ccc(Cl)cc1
active: [1] 26.4 µM | [9] 20.9 µM | [5] 26.4 µM | [3] 23.5 µM

CCOC(=O)C(C)Oc1cccc2c(=O)n(CC(=O)Nc3ccc4c(c3)OCCO4)ccc12 (stereo not given)
not listed: [2] | [7] | [9]
inactive: all other assays above

COc1cc(OC)c(C(=O)CCCN2CCCC2)c(OC)c1
inactive: [1] | [4] | [7] | [8]

CCOC(=O)C1=C(O)C(=O)N(Cc2ccccc2)C1
active: [6] 13.2 µM
not listed: [2] | [9]
inactive: all other assays above

c1cnc2cc3c(cc2n1)C1CNCC3C1
not listed: [2] | [6] | [9]
inactive: all other assays above

COc1c2occc2cc2ccc(=O)oc12
active: [1] 5.9 µM
inactive: [4] | [5] | [7]

O=C(OC1C[C@H]2CC[C@@H](C1)[N+]21CCCC1)C(O)(c1ccccc1)c1ccccc1 (stereo not given in full)
not listed: [2] | [8]
inactive: all other assays above

NNc1nncc2ccccc12
not listed: [2] | [9]
inactive: all other assays above

CC(C)CC(=O)N[C@H](C(=O)N[C@H](C(=O)N[C@@H](CC(C)C)[C@@H](O)CC(=O)N[C@@H](C)C(=O)N[C@@H](CC(C)C)[C@@H](O)CC(=O)O)C(C)C)C(C)C (Isovaleryl-VV[Sta]A[Sta]-OH)
active: [1] 16.6 µM
inactive: [4] | [7] | [3]

O=c1c(O)c(-c2cc(O)c(O)c(O)c2)oc2cc(O)cc(O)c12
inactive: [1] | [9] | [5]
active: [7] 26.4 µM

C[Se]CCC(N)C(=O)O (stereo not given)
not listed: [2] | [3] | [5]
inactive: all other assays above

COc1cc2c(cc1OC)C1CC(=O)C(CC(C)C)CN1CC2 (stereo not given)
active: [6] 5.9 µM
inactive: [1] | [4] | [3]

O=C(NC(Cc1cc(=O)[nH]c2ccccc12)C(=O)O)c1ccc(Cl)cc1 (stereo not given)
active: [1] 23.5 µM
inactive: [4] | [7] | [3]

CCN(CC)CCOc1ccc(Cc2ccccc2)cc1
inactive: [1] | [9] | [4] | [7]

CC(S)C(=O)NCC(=O)O (stereo not given)
not listed: [2] | [9]
inactive: all other assays above

From PubChem BioAssay (NCATS)
